BCLXL inh: blocks human Bcl-xL binding to Bim BH3 peptide | GST-Bcl-xL / FITC-Bim BH3 peptide fluorescence polarization | inhibition, % at 10.9 µM | 0.7% of 320,000 active;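 active = inhibition above the mean of all tested compounds plus 3 SD, cutoff set per campaign, cut at about 30% in these data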;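 note: 0% = DMSO wells and 100% = unlabeled Bim-BH3 peptide competitor; inhibitors lower millipolarization by displacing the labeled peptide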
GLD-1 RNA inh: GLD-1-TGE RNA interaction inhibition (C. elegans); 0.44% of 320,000 active; purified GLD-1 + fluorescein TGE RNA, fluorescence polarization; inhibition, % at 5.96 µM; AID 2280;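 active = percent inhibition above a per-plate cutoff, the plate mean of test compounds plus 3 SD, cut at about 30% in these data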;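 note: 0% = DMSO wells with GLD-1 and probe and 100% = wells lacking GLD-1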
MEX-5 binding: C. elegans MEX-5 TCR-2 RNA binding activity; Q9XUB2; MEX-5/FITC-TCR2 RNA binding, fluorescence polarization; hits give low values; activity score (negative = inhibition of binding), % at 10 µM; 0.38% of 300,000 active; AID 1832;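 active = inhibition past about -25% in most replicates, and total fluorescence under double the plate's negative control median, limit read from the data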;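 note: 0% = DMSO and -100% = 5 µM competing unlabeled TCR2 RNA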
E coli Lon inh: E. coli protease La inhibition; P0A9M0; inhibition, % at 7.94 µM; AID 602123; 0.42% of 360,000 active; purified E. coli Lon protease, fluorescence polarization; in the data active = inhibition above about 13%, passing the limit was not always enough;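 note: 0% = enzyme with probe and DMSO and 100% = no enzyme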
EBV gp42 block: inhibitors of Epstein-Barr virus glycoprotein 42; Q1HVG2; Fluorescence polarization binding assay, mP read-out; inhibition, % (tested at 21.74 µM); 0.42% of 220,000 active; in the data active = inhibition above about 50%
Target sequence (Q1HVG2 whole entry, looked up): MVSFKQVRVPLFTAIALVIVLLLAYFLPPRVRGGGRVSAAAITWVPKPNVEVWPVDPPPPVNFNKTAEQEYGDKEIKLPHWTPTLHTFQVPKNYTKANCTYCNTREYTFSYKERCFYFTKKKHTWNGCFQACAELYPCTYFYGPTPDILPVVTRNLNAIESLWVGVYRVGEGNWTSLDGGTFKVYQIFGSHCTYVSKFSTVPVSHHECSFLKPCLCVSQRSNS
MCL1 BIM primary: disrupts human MCL1 binding to BIM-BH3 peptide | Q07820 | GST-MCL1 / FITC-Bim-BH3 fluorescence polarization | inhibition, % at 10.9 µM | 0.68% of 320,000 active | AID 2057;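 active = inhibition above the mean inhibition of all tested compounds plus 3 SD, set per campaign, cut at about 40% in these data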;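 note: 0% = DMSO wells and 100% = unlabeled Bim-BH3 peptide control; higher means more loss of mP so more displacement of Bim peptide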
Target sequence (Q07820 whole entry, looked up): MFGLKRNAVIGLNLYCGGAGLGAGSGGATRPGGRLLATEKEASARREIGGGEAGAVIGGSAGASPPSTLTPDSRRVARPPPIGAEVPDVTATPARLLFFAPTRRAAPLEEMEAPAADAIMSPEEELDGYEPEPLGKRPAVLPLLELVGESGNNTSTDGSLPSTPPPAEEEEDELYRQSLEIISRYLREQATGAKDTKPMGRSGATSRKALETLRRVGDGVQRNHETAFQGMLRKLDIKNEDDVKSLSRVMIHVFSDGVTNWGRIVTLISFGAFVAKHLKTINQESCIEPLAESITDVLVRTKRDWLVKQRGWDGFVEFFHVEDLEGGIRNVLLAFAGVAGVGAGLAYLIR
The depositor's hits bear a star. Hits are enriched below; roughly 1.5% of the tested compounds scored in any of these assays.

CC1N(C)c2cc(NC(=O)c3ccco3)ccc2C1(C)C (stereo not drawn) was read as BCLXL inh 27, GLD-1 RNA inh 36*, MEX-5 binding 2, E coli Lon inh -12, EBV gp42 block 0 and MCL1 BIM primary 28.
Screening CCOC(=O)/C(C#N)=C\c1cc(C)n(-c2ccccc2)c1C returned BCLXL inh -1, GLD-1 RNA inh 4, MEX-5 binding -5, E coli Lon inh -2, EBV gp42 block -7 and MCL1 BIM primary -5.
CCC(=O)NC(=S)N1CCN(c2ccc([N+](=O)[O-])cc2Cl)CC1 was read as BCLXL inh -5, GLD-1 RNA inh 6, MEX-5 binding 2, E coli Lon inh -2, EBV gp42 block -6 and MCL1 BIM primary 2.
CCOC(=O)C1C(=O)NC(c2ccccc2)=NC1c1ccc(O)c(OC)c1 (stereo not drawn) was read as BCLXL inh 2, GLD-1 RNA inh 3, MEX-5 binding 0, E coli Lon inh 3, EBV gp42 block -10 and MCL1 BIM primary 4.
Screening CCC(C)(C(=O)NC1CCCCC1)N(C)C(=O)c1ccccn1 (stereo not drawn) returned BCLXL inh 52*, GLD-1 RNA inh 1, MEX-5 binding -3, E coli Lon inh 0, EBV gp42 block -9 and MCL1 BIM primary 2.
CCOc1ccc(C2C=C(c3ccccc3)Nc3ncnn32)cc1 (stereo not drawn) was read as BCLXL inh 46*, GLD-1 RNA inh 37*, MEX-5 binding 2, EBV gp42 block 25 and MCL1 BIM primary 46*.
COc1cc(NC(=O)c2ccc(F)cc2)ccc1NC(=O)c1cc2ccccc2o1 was read as BCLXL inh 0, GLD-1 RNA inh 5, MEX-5 binding -2, E coli Lon inh 0 and MCL1 BIM primary 1.
O=C(NNC(=O)c1sccc1-n1cccc1)c1ccccc1 was read as BCLXL inh 6, GLD-1 RNA inh 0, MEX-5 binding -1, E coli Lon inh 4, EBV gp42 block -17 and MCL1 BIM primary 4.
`CCCC[C@@H]1C=C(C(=O)O)[C@H](c2ccc(C#N)cc2)N1S(=O)(=O)c1ccc(C)cc1` gave GLD-1 RNA inh -4 and E coli Lon inh -4.
Screening CC(=C/c1ccccc1)/C=N/NC(=O)c1cnccn1 returned BCLXL inh 9, GLD-1 RNA inh 3, MEX-5 binding -1, E coli Lon inh 1, EBV gp42 block 144* and MCL1 BIM primary 10.
`O=C(COC(=O)c1ccccc1O)Nc1ncc(Cl)cc1Cl` gave BCLXL inh 36*, GLD-1 RNA inh 10, MEX-5 binding 1, E coli Lon inh -15, EBV gp42 block 31 and MCL1 BIM primary 40*.
Screening CC(C)CNC(=O)c1cc(S(=O)(=O)N2CCOCC2)ccc1N1CCCC1 returned BCLXL inh 6, GLD-1 RNA inh 4, MEX-5 binding -4, E coli Lon inh -1 and MCL1 BIM primary -5.
`O=C(NCCN1CCCCC1)c1cccc2c1C(=O)c1ccc(N3CCCC3)cc1S2(=O)=O` gave GLD-1 RNA inh 14 and E coli Lon inh -26.
For Cn1c(SCC(=O)Nc2ccc3nc(SCC(=O)N4CCCC4)sc3c2)nnc1-c1ccccc1 the results were BCLXL inh 11, GLD-1 RNA inh 0, MEX-5 binding 2, EBV gp42 block 83* and MCL1 BIM primary 29.
`COc1cccc(C(=O)N/N=C/c2ccc(OC3CSC3)cc2)c1` gave BCLXL inh -3, GLD-1 RNA inh 4, MEX-5 binding 1, E coli Lon inh -14, EBV gp42 block -1 and MCL1 BIM primary -3.
For CC1C(=O)NN=C1C(=O)N/N=C\c1ccc(O)cc1O (stereo not drawn) the results were BCLXL inh 5, GLD-1 RNA inh -1, MEX-5 binding -62*, E coli Lon inh -14, EBV gp42 block 2 and MCL1 BIM primary 8.
For C=CCOc1nc2c(c(=O)n(C)c(=O)n2C)n1C the results were BCLXL inh 36*, GLD-1 RNA inh 0, MEX-5 binding -1, E coli Lon inh -1, EBV gp42 block 2 and MCL1 BIM primary -7.
Screening Nc1cccc2c1C(=O)N(C(=O)c1ccc(Cl)c(S(=O)(=O)N3CCCCCC3)c1)C2=O returned BCLXL inh 37*, GLD-1 RNA inh 26, MEX-5 binding 0, E coli Lon inh 8, EBV gp42 block -3 and MCL1 BIM primary 33.
Screening O=C(N=c1ccn(-c2nc3ccccc3nc2NS(=O)(=O)c2ccc(Cl)cc2)cc1)c1cccs1 returned BCLXL inh 48*, GLD-1 RNA inh 15, MEX-5 binding -9, E coli Lon inh 3, EBV gp42 block -51 and MCL1 BIM primary 44*.
Screening O=C(Nc1ccccc1C(F)(F)F)c1cc2ccccc2o1 returned BCLXL inh -5, GLD-1 RNA inh 1, MEX-5 binding -2, E coli Lon inh -10 and MCL1 BIM primary 1.
CC1(OC(=O)c2cccs2)C(=O)C=C2C=C(C3CC3)OC=C2C1=O (stereo not drawn) was read as BCLXL inh 27, GLD-1 RNA inh 35*, MEX-5 binding -20, E coli Lon inh 14 and MCL1 BIM primary 39.
`Cc1cc(C)cc(OCC(=O)NCCc2nc3ccccc3[nH]2)c1` gave BCLXL inh 47*, GLD-1 RNA inh -5, MEX-5 binding -1, E coli Lon inh -4, EBV gp42 block -21 and MCL1 BIM primary 10.
COc1cccc(CN2CCCC(C(=O)N3CCCCC3)C2)c1 (stereo not drawn) was read as BCLXL inh -1, GLD-1 RNA inh -2, MEX-5 binding -3, E coli Lon inh -9 and MCL1 BIM primary 1.
CCn1c(SCc2ccc(C(=O)Nc3nccs3)cc2)nnc1-c1ccc(N)cc1 was read as BCLXL inh 5, GLD-1 RNA inh 11, MEX-5 binding 2, E coli Lon inh 2, EBV gp42 block 53* and MCL1 BIM primary 6.
Cc1ccc2[nH]c3c(c2c1)CN(C(=O)CN1c2ccc(F)cc2CCC1C)CC3 (stereo not drawn) was read as BCLXL inh -3, GLD-1 RNA inh 3, MEX-5 binding 0, E coli Lon inh 8, EBV gp42 block -9 and MCL1 BIM primary -13.
Screening O=Cc1cn(CC(=O)N2CCCCC2)c2ccccc12 returned BCLXL inh 1, GLD-1 RNA inh 6, MEX-5 binding 3, E coli Lon inh -3, EBV gp42 block -6 and MCL1 BIM primary -3.
For COc1ccc2nc(C)cc(N3CCN(S(=O)(=O)c4ccccc4F)CC3)c2c1 the results were BCLXL inh -2, GLD-1 RNA inh 1, E coli Lon inh -5 and MCL1 BIM primary -3.
For CCC1=C/C(=C/N(C)c2ccccc2)C(=O)S1 the results were BCLXL inh 31*, GLD-1 RNA inh 29, MEX-5 binding -7, E coli Lon inh -8, EBV gp42 block 8 and MCL1 BIM primary 31.
Screening O=C(CCN1C(=O)C2C3C=CC(C3)C2C1=O)NCCN1CCCc2ccccc21 (stereo not drawn) returned BCLXL inh 34*, GLD-1 RNA inh 14, MEX-5 binding 0, E coli Lon inh 7, EBV gp42 block -5 and MCL1 BIM primary 31.
Screening N=c1c(S(=O)(=O)c2ccc(Cl)cc2)cc2c(=O)n3ccccc3nc2n1CCc1ccccc1 returned BCLXL inh 2, GLD-1 RNA inh -2, MEX-5 binding -63*, E coli Lon inh -6 and MCL1 BIM primary 4.
